PubChem BioAssay (NCATS)
Records with an inconclusive call do not appear. Active and inactive are the calls of the source. The call rests on the fitted dose curve; in most records, active means well fitted curve in the direction sought with a large enough effect; inconclusive means small, poorly fitted or top-dose-only effect, or another doubt; inactive means no such curve, though single readings can be large; an effect the other way counts as inactive or inconclusive.

Experiments:
[1] = qHTS to identify inhibitors of the type 1 interferon - major histocompatibility complex class I in skeletal muscle: primary screen against the NCATS LOPAC collection (AID 1347405);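 further: human myoblasts with HiBiT tag on endogenous HLA-B stimulated by IFN-beta; lytic HiBiT luminescence reporting HLA-B protein level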
How it was run: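 First, engineered myoblasts carrying HLA-B-HiBiT were seeded in medium lacking dexamethasone with 4 ng/ml IFN-beta. After 1 hr, compounds were pinned in (top 46 uM final, 7 points). After 24 hrs at 37 C, luminescence was measured following 10 min lysis.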

[2] = qHTS to identify inhibitors of the type 1 interferon - major histocompatibility complex class I in skeletal muscle: primary screen against the NCATS Pharmaceutical Collection (AID 1347407);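 further: luminescence of HiBiT knocked into endogenous HLA-B as interferon-induced MHC class I level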
How it was run: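 Luminescence from HiBiT-tagged endogenous HLA-B*08:01 served as the read-out of IFN-beta-induced MHC class I in CRISPR-engineered C25cl48 myoblasts. Cells received 4 ng/ml IFN-beta plus compound (high final 46 uM, […]) for 24 h.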

[3] = qHTS for inhibitors of adenylyl cyclases using a fission yeast platform: a pilot screen against the NCATS LOPAC library (AID 1347410)
How it was run: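 Fission yeast qHTS: CHP2027 cells (AC9-GNAS-PDE4D2, fbp1-GFP), 5x10^6 cells/mL working density, EMM + His/Lys/Ura; LOPAC at up to 57 µM final; 18 h dark, 30C; GFP by laser cytometry. DPI positive control, DMSO vehicle.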

[4] = qHTS to identify inhibitors of the type 1 interferon - major histocompatibility complex class I in skeletal muscle: primary screen against the NCATS Mechanism Interrogation Plate v5.0 (MIPE) Libary (AID 1347411); further: nearly all actives have a fitted effect of over 65% in size
How it was run: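 Seed engineered human myoblasts (HLA-B HiBit) in medium without dexamethasone containing 4 ng/ml IFN-beta; after 1 hr add compound titrations (top 46 uM final). Incubate 24 hrs at 37 C, lyse 10 min with HiBiT reagent, read luminescence.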

[5] = target: Protein phosphatase 1D (Homo sapiens) (UniProt O15297); assay: RapidFire Mass Spectrometry qHTS Assay for Modulators of WT P53-Induced Phosphatase 1 (WIP1) (AID 1347424); further: series mostly up to about 63 µM
Chain of Protein phosphatase 1D (Homo sapiens) (O15297 whole entry, looked up): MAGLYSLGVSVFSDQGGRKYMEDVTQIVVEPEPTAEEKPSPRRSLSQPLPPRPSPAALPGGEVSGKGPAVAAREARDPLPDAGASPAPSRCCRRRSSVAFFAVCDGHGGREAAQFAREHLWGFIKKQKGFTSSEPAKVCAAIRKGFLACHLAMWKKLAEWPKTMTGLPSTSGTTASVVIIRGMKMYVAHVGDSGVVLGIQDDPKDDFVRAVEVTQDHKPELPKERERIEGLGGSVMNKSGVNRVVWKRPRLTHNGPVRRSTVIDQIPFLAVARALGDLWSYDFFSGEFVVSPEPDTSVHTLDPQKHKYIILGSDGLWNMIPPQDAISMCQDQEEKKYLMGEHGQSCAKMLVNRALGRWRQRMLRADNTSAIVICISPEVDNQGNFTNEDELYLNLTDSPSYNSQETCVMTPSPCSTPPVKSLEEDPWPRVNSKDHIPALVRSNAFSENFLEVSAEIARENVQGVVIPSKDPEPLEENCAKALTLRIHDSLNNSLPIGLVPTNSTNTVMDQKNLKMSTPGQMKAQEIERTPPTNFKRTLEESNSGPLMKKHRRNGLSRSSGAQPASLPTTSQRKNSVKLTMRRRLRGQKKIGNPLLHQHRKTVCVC
How it was run: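 RapidFire MS readout of dephosphorylated VEPPL-S-QETFS product, with 1 uM isotope-labelled peptide standard. Reaction: 10 nM WIP1, 2 uM phosphopeptide substrate, 5 min, room temperature, after 1 h compound preincubation; stopped with 0.5% formic acid.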

[6] = target: Protein phosphatase 1D (Homo sapiens) (UniProt O15297); assay: Rhodamine-PBP qHTS Assay for Modulators of WT P53-Induced Phosphatase 1 (WIP1) (AID 1347425)
How it was run: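 Read-out: Rhodamine-PBP fluorescence (ex 525/em 598 nm) for released Pi, read each minute for 11 min after adding 10 uM VEPPL-pS-QETFS; signal taken as f1 minus pre-substrate f0. Enzyme 5 nM WIP1 with 1 hr room-temperature compound preincubation.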

[7] = Validation qHTS assay for inhibitors of Activation Induced Cytidine Deaminase (AID): UDG Counterscreen signal (AID 1347427)
How it was run: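 Fluorescence at 560 nm excitation, 665 nm emission reports UDG signal after 250 mM NaOH (2x) addition and 30 min. Enzymes (AID 1 uM, UDG 2 U/mL, at 4/3x) preincubated 10 min with compound, then 4 h with 4x 250 nM DJC20/DJC23 substrate at room temperature.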

[8] = target: Single-stranded DNA cytosine deaminase (Homo sapiens) (UniProt Q9GZX7); assay: Validation qHTS assay for inhibitors of Activation Induced Cytidine Deaminase (AID): AID signal (AID 1347429)
Chain of Single-stranded DNA cytosine deaminase (Homo sapiens) (Q9GZX7 whole entry, looked up): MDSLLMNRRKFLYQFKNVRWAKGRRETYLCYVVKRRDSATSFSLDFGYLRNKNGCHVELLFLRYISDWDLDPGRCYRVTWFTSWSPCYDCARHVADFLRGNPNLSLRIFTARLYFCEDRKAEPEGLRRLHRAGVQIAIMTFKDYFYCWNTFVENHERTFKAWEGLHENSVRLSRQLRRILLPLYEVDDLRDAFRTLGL
How it was run: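 Steps: dispense AID with UDG; pin-transfer compound up to 114 uM final; add DJC20/DJC23 substrate and hold 4 hr at room temperature; add NaOH, hold 30 min; read FRET signal (540/590 nm).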

[9] = Primary qHTS for inhibitors of La Crosse Virus (LACV) - induced cell death in SH-SY5Y cells (AID 1508616);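 further: top concentration of the series differs between compounds; higher means more rescue of cells from virus-induced death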
How it was run: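 SH-SY5Y, 6000 cells/well; cpd via pin tool in DMSO; LACV 0.01 MOI; 6 d 37C 5% CO2; ATPLite, 5 min RT; luminescence normalized to ±virus DMSO controls.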

[10] = target: Calcium and integrin-binding protein 1 (Homo sapiens) (UniProt Q99828); assay: Validation qHTS for Identification of Calcium Integrin Binding protein 1 (CIB1) Competitor (AID 1508618)
Chain of Calcium and integrin-binding protein 1 (Homo sapiens) (Q99828 whole entry, looked up): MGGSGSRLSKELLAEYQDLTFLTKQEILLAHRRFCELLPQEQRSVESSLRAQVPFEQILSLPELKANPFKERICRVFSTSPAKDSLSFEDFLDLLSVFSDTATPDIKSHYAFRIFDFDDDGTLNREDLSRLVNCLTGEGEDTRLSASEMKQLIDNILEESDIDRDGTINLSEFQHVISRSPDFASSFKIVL
How it was run: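 CIB1-GST (1 uM final) in 5 mM HEPES pH 7.4, 125 mM NaCl, 5 mM CaCl2, 0.01% Tween20 was preincubated 15 min at room temperature with compound (up to 114 uM), then FITC-alphaIIb peptide (100 nM) added for 15 min; fluorescence polarization read.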

[11] = target: Calcium and integrin-binding protein 1 (Homo sapiens) (UniProt Q99828); assay: Primary qHTS for Identification of Calcium Integrin Binding Protein 1 (CIB1) Competitor (AID 1508620);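 further: GST tagged CIB1 binding a fluorescein labelled alphaIIb integrin peptide tracer; top concentration of the series differs between compounds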
How it was run: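 Fluorescence polarization competition: GST-tagged CIB1 (1 uM final) preincubated with compound 15 min at room temperature, then FITC-labelled alphaIIb peptide (100 nM final) added. After 15 min at room temperature, polarization read at Ex 480/Em 540.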

[12] = Counterscreen qHTS for small molecule stabilizers of the endoplasmic reticulum resident proteome: GLuc-NoTag assay (AID 1508627);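 further: SH-SY5Y cells given compound then 100 nM thapsigargin to empty ER calcium; series mostly up to about 76 µM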
How it was run: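 Counterscreen line: SH-SY5Y-GLuc-NoTag. Seed, 5 h; compound, 19 h; thapsigargin 100 nM, 4 h; 37C/5% CO2. Readout: secreted GLuc luminescence, coelenterazine 0.07x final, no lysis.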

[13] = qHTS for activators of Nrf2/ARE signaling pathway screened against the NCATS CANVASS Library (AID 1347391); further: nearly all actives have a fitted effect of over 60% in size
How it was run: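 Beta-lactamase reporter signal, read as 460 and 530 nm emission under 405 nm excitation after 2 h CCF4 loading, reflected ARE activation in HepG2 cells treated 16 h with an 11-point series.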

[14] = qHTS for activators of dead-cell proteases activity screened against the NCATS CANVASS Library (AID 1347392);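 further: luminescence from protease leaking out of membrane-damaged cells cleaving impermeant substrate; rising signal means more cytotoxicity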
How it was run: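 HepG2, 2000 cells/well, 18 h attach; cpd 11-pt, 5 h 37C 5% CO2; CytoTox-Glo (AAF-aminoluciferin) 15 min RT; luminescence read.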

[15] = qHTS for inhibitors of ER calcium dysfunction: SERCaMP assay screened against the NCATS CANVASS Library (AID 1347393);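 further: series mostly up to about 77 µM; lower secreted reporter signal means inhibitor of ER calcium depletion; nearly all actives have a fitted effect of over 40% in size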
How it was run: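 SH-SY5Y GLuc-SERCaMP, 1000 cells/well, 4 h attach; cpd 16 h, 37C/5% CO2; thapsigargin (added as 6x 600 nM) 4 h; coelenterazine; luminescence. Reduced reporter release = ER Ca stabilization.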

[16] = Vero-766 cells viability qHTS against the NCATS CANVASS Library: Counterscreen for Zika virus inhibition assay (AID 1347394); further: series mostly up to about 46 µM; nearly all actives have a fitted effect of over 60% in size
How it was run: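 Vero 766, no virus; 1000 cells/well; o/n attach; cpd 11-pt; 72 h, 37C, 5% CO2; CTG luminescence; cell-free media wells = 100% inhibition.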

[17] = qHTS for inhibitors of Wild type Zika virus screened against the NCATS CANVASS Library (AID 1347396);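 further: ATP luminescence of surviving cells so rescue from viral cell killing; series mostly up to about 46 µM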
How it was run: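 Vero 766 cells, 1000/well, o/n attach; cpds pin-transferred (11-pt qHTS); WT Zika added; 72 h, 37C, 5% CO2; CellTiter Glo lumi. Uninfected + vehicle = 100% inhibition.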

[18] = Viability qHTS for inhibitors of the SERCaMP assay screened against the NCATS CANVASS Library (AID 1347400); further: series mostly up to about 92 µM; nearly all actives have a fitted effect of over 70% in size
How it was run: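 Seed SH-SY5Y-GLuc SERCaMP MJH297 cells at 1000 per well, incubate 4 h, add compounds across an 11-point range, incubate 48 h at 37C, then add CellTiter-Glo and read luminescence.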

[19] = Redox Reaction Profiling qHTS: Assay Interference Panel against the NCATS CANVASS Library (AID 1347401)
How it was run: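 Fluorescence read-out (525 nm excitation, 598 nm emission) at time zero and after 15 min in the dark tracked resorufin formation. Mix: 5 uM resazurin, 200 uM DTT, HEPES pH 7.3 buffer with NaCl.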

Measured: Potency

Clc1ccc2nsnc2c1NC1=NCCN1
inactive: [1] | [2] | [3] | [4] | [5] | [6] | [7] | [8] | [9]

CNCCCC12CCC(c3ccccc31)c1ccccc12
inactive: [1] | [2] | [3] | [4] | [5] | [6] | [7] | [8] | [10] | [11]

CN1CCC(=C2c3ccccc3C=Cc3ccccc32)CC1
inactive: [1] | [2] | [3] | [4] | [5] | [6] | [8] | [10] | [11] | [12]

NS(=O)(=O)c1cc2c(cc1Cl)NCNS2(=O)=O
inactive: [1] | [2] | [3] | [4] | [5] | [6] | [8] | [10] | [11]

NC(=O)OCC(COC(N)=O)c1ccccc1
inactive: [1] | [2] | [3] | [4] | [5] | [6] | [8] | [9] | [10] | [11]

CC[N+](CC)(CC)CCOc1cccc(OCC[N+](CC)(CC)CC)c1OCC[N+](CC)(CC)CC
inactive: [1] | [2] | [3] | [4] | [5] | [6] | [7] | [8]

CCN1CCCC1CNC(=O)c1cc(S(=O)(=O)CC)c(N)cc1OC (centres undefined)
inactive: [1] | [2] | [3] | [4] | [5] | [6] | [8] | [10] | [11]

CN(C)CCC=C1c2ccccc2C=Cc2ccccc21
not listed: [13] | [14] | [15] | [16] | [17] | [18] | [19]
inactive: all other assays above

COc1ccc2[nH]cc(CCNC(C)=O)c2c1
not listed: [9] | [12]
inactive: all other assays above

CN1C(C(=O)Nc2ccccn2)=C(O)c2ccccc2S1(=O)=O
inactive: [1] | [2] | [3] | [4] | [5] | [6] | [8] | [9] | [10] | [11]
